The campaign covered roughly 5,500 compounds. About 2,000 (36%) were called active. Roughly 18% stayed inconclusive and do not appear here. No stated cut-off is given here; in the data, active means normalized growth mostly below about 0.91 (no sharp cut-off); inconclusive means no clear call, values can overlap the other calls; inactive means mostly above about 0.92. The list shows a part of the results.
Test: chemical genetic growth profiling, strain panel (AID 1159580);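 further: tested at 20 µM; growth read once vehicle control cultures reached saturation at 30 °C; 1 = growth at the plate median or of vehicle wells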
Settings: growth OD

Measured: normalized growth

CC1CCC2(OC1)OC1CC3C4CC[C@H]5C[C@@H](O)CC[C@]5(C)C4CC(=O)[C@]3(C)C1C2C (some centres not stated)
inactive: S. cerevisiae deletion strains, locus YJR075W, strain HOC1, stronger effect = lower value 1.01 | S. cerevisiae deletion strains, locus YKL009W, strain mrt4, stronger effect = lower value 0.965 | S. cerevisiae deletion strains, locus YKL068W, stronger effect = lower value 0.992 | S. cerevisiae deletion strains, locus YKL085W, strain MDH1 (second series), stronger effect = lower value 0.989 | S. cerevisiae deletion strains, locus YKL085W, strain MDH1, stronger effect = lower value 0.989 | S. cerevisiae deletion strains, locus YKL160W, strain elf1, stronger effect = lower value 1.01 | S. cerevisiae deletion strains, locus YKL190W, strain CNB1, stronger effect = lower value 1.01 | S. cerevisiae deletion strains, locus YKR001C, strain vps1, stronger effect = lower value 0.98 | S. cerevisiae deletion strains, locus YKR026C, strain gcn3, stronger effect = lower value 1.02 | S. cerevisiae deletion strains, locus YKR091W, strain srl3, stronger effect = lower value 1.01 | S. cerevisiae deletion strains, locus YLL001W, strain dnm1, stronger effect = lower value 0.987 | S. cerevisiae deletion strains, locus YLL026W, stronger effect = lower value 1.01 | S. cerevisiae deletion strains, locus YLL041C, strain sdh2, stronger effect = lower value 1 | S. cerevisiae deletion strains, locus YLR027C, strain aat2, stronger effect = lower value 1 | S. cerevisiae deletion strains, locus YLR039C, strain RIC1, stronger effect = lower value 0.972 | S. cerevisiae deletion strains, locus YLR058C, strain SHM2, stronger effect = lower value 1.01 | S. cerevisiae deletion strains, locus YLR102C, strain apc9, stronger effect = lower value 0.982 | S. cerevisiae deletion strains, locus YLR113W, strain HOG1, stronger effect = lower value 0.97 | S. cerevisiae deletion strains, locus YLR221C, strain rsa3, stronger effect = lower value 0.994 | S. cerevisiae deletion strains, locus YLR258W, strain gsy2, stronger effect = lower value 0.995 | S. cerevisiae deletion strains, locus YLR262C, strain YPT6 (second series), stronger effect = lower value 0.97 | S. cerevisiae deletion strains, locus YLR262C, strain YPT6, stronger effect = lower value 0.993 | S. cerevisiae deletion strains, locus YLR268W, strain sec22, stronger effect = lower value 0.952 | S. cerevisiae deletion strains, locus YLR320W, strain mms22, stronger effect = lower value 0.975 | S. cerevisiae deletion strains, locus YLR330W, strain CHS5, stronger effect = lower value 1.02 | S. cerevisiae deletion strains, locus YLR342W, strain FKS1 (second series), stronger effect = lower value 1.06 | S. cerevisiae deletion strains, locus YLR342W, strain FKS1, stronger effect = lower value 1 | S. cerevisiae deletion strains, locus YLR357W, strain rsc2, stronger effect = lower value 0.992 | S. cerevisiae deletion strains, locus YLR370C, strain arc18, stronger effect = lower value 1.02 | S. cerevisiae deletion strains, locus YLR371W, strain rom2, stronger effect = lower value 0.976 | S. cerevisiae deletion strains, locus YLR384C, strain iki3, stronger effect = lower value 1.02 | S. cerevisiae deletion strains, locus YLR418C, strain cdc73, stronger effect = lower value 0.934 | S. cerevisiae deletion strains, locus YML016C, strain PPZ1, stronger effect = lower value 1.01 | S. cerevisiae deletion strains, locus YML032C, strain rad52, stronger effect = lower value 0.965 | S. cerevisiae deletion strains, locus YML120C, strain ndi1, stronger effect = lower value 1 | S. cerevisiae deletion strains, locus YML124C, strain tub3, stronger effect = lower value 0.981 | S. cerevisiae deletion strains, locus YMR058W, strain fet3, stronger effect = lower value 1.03 | S. cerevisiae deletion strains, locus YMR078C, strain ctf18, stronger effect = lower value 1.01 | S. cerevisiae deletion strains, locus YMR125W, strain sto1, stronger effect = lower value 1.04 | S. cerevisiae deletion strains, locus YMR129W, stronger effect = lower value 1.03 | S. cerevisiae deletion strains, locus YMR205C, strain PFK2, stronger effect = lower value 1 | S. cerevisiae deletion strains, locus YMR223W, strain ubp8, stronger effect = lower value 0.999 | S. cerevisiae deletion strains, locus YMR231W, strain pep5, stronger effect = lower value 1.02 | S. cerevisiae deletion strains, locus YMR263W, strain SAP30, stronger effect = lower value 1.01 | S. cerevisiae deletion strains, locus YMR307W, strain GAS1, stronger effect = lower value 1.01 | S. cerevisiae deletion strains, locus YNL067W, strain RPL9B, stronger effect = lower value 0.991 | S. cerevisiae deletion strains, locus YNL071W, strain lat1, stronger effect = lower value 1.02 | S. cerevisiae deletion strains, locus YNL128W, strain TEP1, stronger effect = lower value 1.01 | S. cerevisiae deletion strains, locus YNL153C, strain GIM3, stronger effect = lower value 0.992 | S. cerevisiae deletion strains, locus YNL183C, strain NPR1, stronger effect = lower value 0.943 | S. cerevisiae deletion strains, locus YNL209W, strain ssb2, stronger effect = lower value 1.01 | S. cerevisiae deletion strains, locus YNL233W, strain BNI4, stronger effect = lower value 0.998 | S. cerevisiae deletion strains, locus YNL248C, strain rpa49, stronger effect = lower value 1.02 | S. cerevisiae deletion strains, locus YNL250W, strain rad50, stronger effect = lower value 0.98 | S. cerevisiae deletion strains, locus YNL271C, strain bni1, stronger effect = lower value 0.979 | S. cerevisiae deletion strains, locus YNL298W, strain CLA4, stronger effect = lower value 0.983 | S. cerevisiae deletion strains, locus YNL307C, strain MCK1, stronger effect = lower value 0.982 | S. cerevisiae deletion strains, locus YNL322C, strain KRE1 (second series), stronger effect = lower value 1.01 | S. cerevisiae deletion strains, locus YNL322C, strain KRE1, stronger effect = lower value 1.01 | S. cerevisiae deletion strains, locus YNR049C, strain mso1, stronger effect = lower value 1 | S. cerevisiae deletion strains, locus YNR052C, strain pop2, stronger effect = lower value 0.982 | S. cerevisiae deletion strains, locus YOL006C, strain TOP1, stronger effect = lower value 1.01 | S. cerevisiae deletion strains, locus YOL012C, strain htz1 0.834 | S. cerevisiae deletion strains, locus YOL147C, strain pex11, stronger effect = lower value 0.993 | S. cerevisiae deletion strains, locus YOR001W, strain rrp6, stronger effect = lower value 0.983 | S. cerevisiae deletion strains, locus YOR061W, strain CKA2, stronger effect = lower value 1.01 | S. cerevisiae deletion strains, locus YOR069W, strain VPS5, stronger effect = lower value 1.01 | S. cerevisiae deletion strains, locus YOR070C, strain gyp1, stronger effect = lower value 1.01 | S. cerevisiae deletion strains, locus YOR080W, strain dia2, stronger effect = lower value 1.04 | S. cerevisiae deletion strains, locus YOR083W, strain WHI5, stronger effect = lower value 0.957 | S. cerevisiae deletion strains, locus YOR106W, strain vam3, stronger effect = lower value 1.02 | S. cerevisiae deletion strains, locus YOR136W, strain idh2, stronger effect = lower value 0.995 | S. cerevisiae deletion strains, locus YOR144C, strain elg1, stronger effect = lower value 0.989 | S. cerevisiae deletion strains, locus YOR184W, strain ser1, stronger effect = lower value 0.96 | S. cerevisiae deletion strains, locus YOR231W, strain MKK1, stronger effect = lower value 0.963 | S. cerevisiae deletion strains, locus YOR265W, strain rbl2, stronger effect = lower value 1.01 | S. cerevisiae deletion strains, locus YOR270C, strain vph1, stronger effect = lower value 1.02 | S. cerevisiae deletion strains, locus YOR290C, strain snf2, stronger effect = lower value 1.03 | S. cerevisiae deletion strains, locus YOR316C, strain cot1, stronger effect = lower value 0.991 | S. cerevisiae deletion strains, locus YPL051W, strain arl3, stronger effect = lower value 1.02 | S. cerevisiae deletion strains, locus YPL055C, strain LGE1, stronger effect = lower value 1.02 | S. cerevisiae deletion strains, locus YPL078C, strain atp4, stronger effect = lower value 1.06 | S. cerevisiae deletion strains, locus YPL106C, strain sse1, stronger effect = lower value 1.02 | S. cerevisiae deletion strains, locus YPL240C, strain hsp82, stronger effect = lower value 1.01 | S. cerevisiae deletion strains, locus YPL241C, strain CIN2, stronger effect = lower value 1.01 | S. cerevisiae deletion strains, locus YPL256C, strain CLN2, stronger effect = lower value 0.963 | S. cerevisiae deletion strains, locus YPR119W, strain clb2, stronger effect = lower value 0.989 | S. cerevisiae deletion strains, locus YPR141C, strain kar3, stronger effect = lower value 0.986 | S. cerevisiae deletion strains, locus YPR163C, strain tif3, stronger effect = lower value 0.98 | S. cerevisiae deletion strains, locus YPR167C, strain met16, stronger effect = lower value 0.99 | S. cerevisiae deletion strains, strain wtn01, stronger effect = lower value 0.96 | S. cerevisiae strains, strain wild type, stronger effect = lower value 1.01

Reference: PubChem BioAssay AID1159580 (chemical genetic matrix, 2015)
